Experimental data as given in PubChem BioAssay (NCI).
This is part of a sample that, as a whole, favours compounds with a hit. Of some 83,000 tested, about 20% had one in any assay.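 Compound tested at a single concentration for 48 hours in 96-well plates; a percent growth value below 10 was scored as active.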 Unmarked numbers belong to inactive results. Active and inactive are the calls of the source.

What was measured:
Assay in all cases: NCI-60 one-dose screen, 48 h (100 = growth as untreated, 0 = no growth, -100 = all killed)
SK-MEL-2 melanoma = conditions: 10 µM unless noted
EKVX NSCLC = conditions: 10 µM unless noted
SN12C renal = conditions: 10 µM unless noted
UO-31 renal = conditions: 10 µM unless noted
TK-10 renal = conditions: 10 µM unless noted
ACHN renal = conditions: 10 µM unless noted
CAKI-1 renal = conditions: 10 µM unless noted
A498 renal = conditions: 10 µM
HL-60(TB) leukemia = conditions: 10 µM unless noted
CCRF-CEM leukemia = conditions: 10 µM unless noted
MOLT-4 leukemia = conditions: 10 µM unless noted
SR leukemia = conditions: 10 µM unless noted
OVCAR-8 ovarian = conditions: 10 µM unless noted
OVCAR-5 ovarian = conditions: 10 µM unless noted
OVCAR-4 ovarian = conditions: 10 µM unless noted
SK-OV-3 ovarian = conditions: 10 µM unless noted
IGROV1 ovarian = conditions: 10 µM unless noted
OVCAR-3 ovarian = conditions: 10 µM unless noted
RPMI-8226 leukemia = conditions: 10 µM unless noted
HS 578T breast = conditions: 10 µM unless noted

SMILES | growth (SK-MEL-2 melanoma) | growth (EKVX NSCLC) | growth (SN12C renal) | growth (UO-31 renal) | growth (TK-10 renal) | growth (ACHN renal) | growth (CAKI-1 renal) | growth (A498 renal) | growth (HL-60(TB) leukemia) | growth (CCRF-CEM leukemia) | growth (MOLT-4 leukemia) | growth (SR leukemia) | growth (OVCAR-8 ovarian) | growth (OVCAR-5 ovarian) | growth (OVCAR-4 ovarian) | growth (SK-OV-3 ovarian) | growth (IGROV1 ovarian) | growth (OVCAR-3 ovarian) | growth (RPMI-8226 leukemia) | growth (HS 578T breast)
COC(=O)[C@@H](C)C[C@H](Cc1ccccc1)NC(=O)c1csc([C@@H](C[C@H](C(C)C)N(C)C(=O)[C@@H](NC(=O)[C@H]2CCCCN2C)C2CC2)OC(C)=O)n1 | 5.26% (active) | 42.3% | 43.5% | 39% | 38.6% | 19.6% | 36.9% | 2.41% (active) | -26.3% (active) | 7.66% (active) | 15.3% | 2.03% (active) | 22.2% | 73% | 57.4% | 21.9% | 30.8% | -4.55% (active) | – | –
COc1ccc2nc(NC(=O)COc3cc(/C=C\c4cc(OC)c(OC)c(OC)c4)ccc3OC)sc2c1 | 16.7% | 44.7% | 45.3% | 14.7% | 23.6% | 42.8% | 6.25% (active) | -5.19% (active) | 25% | 22.6% | 12.9% | 28% | 24% | 71.6% | 49% | – | – | -39% (active) | 20.9% | -5.92% (active)
Nc1ccc2c(c1)Cc1cc(Br)ccc1-2 | 112% | 64.2% | 85.3% | 49% | 123% | 106% | 98.1% | 76.4% | 47.8% | 50% | 71% | 84.6% | 107% | 110% | 99.9% | – | 104% | 114% | 79.8% | 111%
COc1cccc2c1c(C(=O)C(=O)Nc1ccn[nH]1)cn2Cc1ccc(F)cc1 | 93.8% | 119% | 100% | 89% | 51.7% | 101% | 46.7% | -72.9% (active) | 115% | 93.2% | 97.5% | – | 101% | 91.2% | 110% | 95.9% | 84.7% | 106% | 96.8% | 100%
COc1cc(NC(C)CCCNC2CN3CCC2CC3)c2ncccc2c1 (centres undefined) | 91.7% | 71.2% | 86% | 38.3% | 79.8% | 84.9% | 78.1% | 57.2% | 65.9% | 77.7% | 74.2% | 84.9% | 75.9% | 92.8% | – | 93.4% | 69.1% | 11% | 72.9% | 65.2%
CC(=O)Nc1nc2c(s1)CC[C@@]1(C)C2=CC[C@H]2[C@@H]3CC[C@H](O)[C@@]3(C)CC[C@@H]21 | 47.4% | 92.5% | 74% | 80.3% | 91.1% | 63.9% | 44.1% | 67.8% | 29.3% | 38.8% | 50.8% | 24.9% | 80% | 92.3% | 87.4% | 81.9% | 64.3% | – | – | –
COc1ccc(/C=C\c2cc(OC)c(OC)c(OC)c2)cc1NC(=O)/C=C/c1cc(OC)c(OC)c(OC)c1 | 47% | 61.6% | 71.6% | 31.9% | 82% | 53.9% | 31.5% | -3.68% (active) | 15.7% | 39.2% | 47.7% | – | 68.8% | 77.6% | 66.1% | 3.82% (active) | 62.4% | 47.7% | 63.8% | 51.8%
O=C(O)C1C(C(=O)O)C2(Cl)C(Cl)=C(Cl)C1(Cl)C2(Cl)Cl.[Hg] (centres undefined) | 102% | 102% | 87.4% | 111% | 144% | 99% | 101% | 149% | 68.9% | 71.8% | 72.6% | – | 106% | 106% | 108% | 120% | 74.8% | 39.8% | – | 102%
Cc1cc(N(CCCl)CCCl)ccc1C=Nc1cccnc1 | 101% | 104% | 57.2% | 70.3% | 56.1% | 48.3% | 12.7% | -72.3% (active) | 41.4% | – | 52.1% | 43.9% | 78.2% | 28.2% | 80.6% | 61.3% | 99.2% | 87.5% | 78.3% | 113%
c1ccc(CSC(c2ccccc2)c2ccccc2)cc1 | 114% | 117% | 101% | 92.2% | 123% | 103% | 96.7% | 123% | 68.5% | – | 115% | 141% | 109% | 104% | 120% | 123% | 107% | 119% | 94.2% | 112%
CC[C@H](C)[C@H](NC(=O)[C@H]1CCCCN1C)C(=O)N(C)[C@H](C[C@@H](OC(C)=O)c1nc(C(=O)NC23CC(C(=O)OC)(C2)C3)cs1)C(C)C | 29.5% | 34.3% | 32.7% | 33.1% | 15.7% | 11.6% | 26.5% | -7.99% (active) | -37.2% (active) | 1.09% (active) | 6.06% (active) | – | 18.6% | 53.7% | 42.7% | 24.4% | 32% | -18.6% (active) | 25.6% | 27.5%
CC1[C@H](C)OC(=O)CC(O)CC(O)CC(O)CCC(O)C(O)C[C@]2(O)CC(O)C(C(=O)O)C(CC(OC3O[C@H](C)[C@@H](O)[C@H](N)[C@@H]3O)/C=C/C=C/C=C/C=C/CC/C=C/C=C/[C@H](C)[C@H]1O)O2 (some centres undefined) | 134% | 104% | 98.5% | 93.2% | 123% | 90.8% | 88.6% | 114% | 110% | – | 122% | – | 92% | 95.4% | 102% | 110% | 101% | 109% | 106% | 97%
O=C([O][Hg][CH2]C1OCCOC1[CH2][Hg][O]C(=O)c1ccccc1)c1ccccc1 (centres undefined) | 95.4% | 123% | 76.2% | -94.8% (active) | -99.5% (active) | -99.5% (active) | -94.7% (active) | 132% | -24.7% (active) | -15.8% (active) | -8.85% (active) | – | 90% | 112% | -89.2% (active) | 122% | 46.3% | -98.2% (active) | 12.3% | 113%
CC[CH2][Sn]([Cl])([Cl])[CH2]CC | 52.4% | 104% | 74.5% | 76.6% | 56.8% | 76.3% | 64.1% | 47.4% | 54.9% | 10% | 58.6% | – | 89.7% | 94.9% | 95.2% | 107% | 84.6% | 105% | 19% | 96.8%
CCC[CH2][Sn]([CH2]CCC)([CH2]CCC)[O]c1ccc(Cl)cc1Cl | -66.9% (active) | -51.7% (active) | -69% (active) | -85.3% (active) | -91.7% (active) | -69.5% (active) | -56.6% (active) | -98.1% (active) | -23.9% (active) | – | -6.07% (active) | -30.4% (active) | -48.1% (active) | -66.3% (active) | -100% (active) | -97.5% (active) | -66.9% (active) | -100% (active) | -9.16% (active) | -10.3% (active)
